Reference: PubChem BioAssay (NCI)
This is part of a sample that, as a whole, favours compounds with a hit. Of some 83,000 tested, about 20% had one in any assay.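 Testing used 96-well plates and a 48-hour single-concentration exposure. Example: -40 means 40% of the starting cells died.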 A number with no mark means an inactive call. The source made the active and inactive calls. How the source made its calls: active means growth percent below 10; inactive means the rest.

Experiments:
Assay in all cases: NCI-60 one-dose screen, 48 h (100 = growth as untreated, 0 = no growth, -100 = all killed)
Conditions in all cases: 10 µM
SR leukemia = system: SR leukemia
OVCAR-8 ovarian = system: OVCAR-8 ovarian
OVCAR-5 ovarian = system: OVCAR-5 ovarian
OVCAR-4 ovarian = system: OVCAR-4 ovarian
SK-OV-3 ovarian = system: SK-OV-3 ovarian
IGROV1 ovarian = system: IGROV1 ovarian
OVCAR-3 ovarian = system: OVCAR-3 ovarian
NCI/ADR-RES ovarian = system: NCI/ADR-RES ovarian
RPMI-8226 leukemia = system: RPMI-8226 leukemia
HS 578T breast = system: HS 578T breast

Structure (SMILES)	growth (SR leukemia) [%]	growth (OVCAR-8 ovarian)	growth (OVCAR-5 ovarian)	growth (OVCAR-4 ovarian)	growth (SK-OV-3 ovarian)	growth (IGROV1 ovarian)	growth (OVCAR-3 ovarian)	growth (NCI/ADR-RES ovarian)	growth (RPMI-8226 leukemia)	growth (HS 578T breast)
C/C(O)=C(\C=N\C(N)=S)C(=O)Nc1ccccc1	91.7	99.7%	113%	101%	100%	103%	108%	110%	–	–
Nc1nc(OCc2ccccc2)c2[nH]cnc2n1	84.9	–	77.8%	65.9%	109%	93.4%	109%	108%	115%	93.6%
CCCCCCCCCCC1CO1 (stereo not drawn)	98.5	109%	111%	98.8%	101%	111%	111%	110%	–	118%
COc1ccc(C2(O)CCCCC2)cc1	–	107%	111%	112%	107%	111%	116%	104%	95.6%	93.5%
CCOC(=O)/C(=C/c1ccc(OC)cc1)N(CC)CC	–	99.9%	113%	116%	116%	106%	106%	107%	102%	93.7%
COC(=O)C(C)Oc1ccc(OC#N)cc1 (stereo not drawn)	–	104%	94.5%	95.8%	103%	105%	105%	99.9%	103%	90.1%
COc1cc2nc3cc([N+](=O)[O-])ccc3c(Cl)c2cc1OC	91.7	88.2%	86.3%	–	106%	89.7%	123%	103%	–	112%
Cc1ccncc1C(N)=O	109	107%	–	96.8%	101%	–	90.6%	133%	–	116%
COc1ccc(-c2cc(-c3cc(-c4ccc(OC)cc4)nc(N)n3)nc(N)n2)cc1	–	99.1%	93.5%	99.6%	106%	109%	107%	100%	99.5%	96.4%
Cc1cc(=O)cc(C)n1-c1ccccc1	–	109%	98.3%	100%	94.7%	114%	120%	98.9%	97.6%	113%
COc1ccccc1NC(=O)C1=C(C)NC(C)=C(C(=O)Nc2ccccc2OC)C1c1cccc([N+](=O)[O-])c1	–	74.4%	81.9%	70.2%	74.4%	69.7%	82.9%	66.3%	51.9%	60.9%
OCCN(CCO)C(=S)S	–	100%	120%	118%	127%	111%	121%	105%	111%	99.7%
O=C1OC(c2ccc(F)cc2)CC1CN1CCOCC1 (stereo not drawn)	–	99.5%	112%	101%	107%	104%	101%	101%	75.6%	113%
CCCC[P+](c1ccccc1)(c1ccccc1)c1ccccc1	41.2	43.4%	–	–	87.2%	49.1%	43.5%	106%	–	80.2%
Nc1nc2c(c(-c3nc(N)nc4c3CCc3ccccc3-4)n1)CCc1ccccc1-2	–	56.8%	113%	101%	87.2%	109%	115%	101%	105%	80.3%
O=S(=O)(Cc1ccccc1)c1ccccc1	99.9	102%	106%	–	113%	114%	107%	117%	–	133%
CC(=O)Cc1cc(-c2cc(CC(C)=O)[nH]n2)n[nH]1	–	98.5%	90.2%	101%	90.9%	104%	111%	96.7%	109%	93.2%
COc1ccccc1C1OC2=Nc3cc(C)c(C)cc3NC2C1=O (stereo not drawn)	–	69%	62.1%	-14.2% (active)	79.6%	88.7%	22.4%	61.2%	93.5%	39.9%
Cc1ccc(/C=C2\SC(=S)N(c3ccc(F)cc3)C2=O)o1	–	0% (active)	102%	13.6%	92.2%	90.7%	79.1%	73%	86.4%	52.2%
COC(=O)c1[nH]c(=O)c(C#N)c(C(=O)OC)c1C(=O)c1ccccc1	–	101%	113%	97.5%	101%	105%	107%	97.5%	107%	84.4%
CC(=O)Nc1ccc(NC(C)=O)c2c1C(=O)c1ccccc1C2=O	78.9	92.8%	–	–	88.5%	67%	–	95.4%	–	102%
CN(C)CCN(C)CC(C)(C)C(=O)/C=C/c1ccc(Cl)cc1	–	-35.4% (active)	3.63% (active)	7.86% (active)	5.56% (active)	15.6%	10.4%	-36.1% (active)	-24.1% (active)	-4.14% (active)
Cc1c(O)cnc2nn(-c3ccccc3)c(=N)n12	–	103%	106%	95.8%	108%	113%	113%	108%	113%	127%
CC1(C)S(=O)(=O)OCCOS1(=O)=O	–	99.2%	110%	102%	111%	108%	110%	103%	104%	106%
CC1(O)OC(COc2ccc(Cl)cc2)COC1O (stereo not drawn)	–	100%	111%	99.1%	116%	113%	116%	103%	109%	95.5%
CC1(C)N=C(N)N=C(N)N1c1ccc(Cl)cc1	52.7	30.8%	–	55%	61%	35.9%	69.9%	–	–	–
C=C[Si](OC(C)=O)(OC(C)=O)OC(C)=O	–	109%	115%	110%	96.7%	97.2%	108%	104%	95.9%	107%

Structure (SMILES)	growth (SR leukemia) [%]	growth (OVCAR-8 ovarian)	growth (OVCAR-5 ovarian)	growth (OVCAR-4 ovarian)	growth (SK-OV-3 ovarian)	growth (IGROV1 ovarian)	growth (OVCAR-3 ovarian)	growth (NCI/ADR-RES ovarian)	growth (RPMI-8226 leukemia)	growth (HS 578T breast)
O=C(CC(=O)c1ccccc1O)c1ccccc1	–	73%	101%	90.6%	98.9%	98.3%	90.9%	64.4%	87.6%	106%
COC(=O)c1cc(-c2ccc(Cl)c(Cl)c2)[nH]c(=O)c1C#N	–	101%	99.2%	103%	103%	110%	116%	105%	112%	74.9%
O=C(Cc1nc2ccc([N+](=O)[O-])cc2nc1CC(=O)c1cccnc1)c1cccnc1	–	31.2%	101%	57.7%	47.9%	73.9%	65.1%	30.4%	94.5%	7.13% (active)
COc1ccc(/C(C#N)=C2C=C/C(=N/O)c3ccccc3\2)cc1	–	18.9%	27.3%	35.8%	-6.21% (active)	22.3%	1.6% (active)	15.9%	32.1%	35.1%
O=C1NC(=O)C2C(=O)NC(=O)C1C21CCc2ccccc21 (stereo not drawn)	–	103%	110%	105%	116%	109%	115%	100%	115%	89%
CCOC(=O)CCCS(C)(=O)=O	–	108%	97.4%	103%	103%	120%	127%	103%	124%	101%
CC(C)NC(=O)OCc1c(COC(=O)NC(C)C)c(-c2ccc(Cl)c(Cl)c2)n2c1SCC2	–	44.7%	-15.6% (active)	38.2%	21.9%	3.1% (active)	47.2%	38.2%	36%	36.3%
NC(=O)NC(=O)c1ccc(Cl)cc1	88.9	106%	113%	–	103%	92.6%	125%	107%	–	97.9%
O=C(Nc1ccccc1C(=O)NCC1CC1)c1cccs1	–	99.4%	99.9%	98.7%	110%	118%	117%	101%	97.4%	114%
CC(=O)CC(=O)N(C)C	–	101%	104%	101%	108%	109%	112%	100%	97.9%	98.3%
O=C(/C=C\c1ccc(O)cc1)c1ccccc1	76.6	98.6%	88.4%	–	108%	87.3%	96%	101%	–	110%
CC(CN1CCCCC1)NC(=O)c1scnc1-c1ccccc1 (stereo not drawn)	–	100%	118%	108%	103%	105%	112%	99.4%	101%	195%
O=C(O)CCCC(=O)O	94.7	99.4%	–	84.3%	104%	104%	102%	103%	–	110%
CN(C)CCN(Cc1ccccc1)c1ccccc1	88.1	115%	125%	–	110%	124%	121%	103%	–	112%
CN(C)C(=O)Oc1cccc([N+](C)(C)C)c1	–	103%	104%	83.9%	107%	115%	115%	114%	117%	107%
CC(C)COC(=O)COC(=O)OCCOCCOC(=O)OCC(=O)OCC(C)C	–	99.7%	101%	110%	100%	105%	126%	106%	97.3%	124%
CCCC(=O)c1cc(C)ccc1OC	–	111%	101%	106%	109%	94.1%	112%	112%	110%	118%
CNC(=S)NC(C)(C)C	–	99.8%	121%	113%	105%	105%	124%	105%	93.2%	104%
COc1ccc(C2OC(N)=C(O)C2=O)cc1OC (stereo not drawn)	–	105%	96.7%	103%	99.5%	106%	114%	103%	104%	70.1%
CN(C)c1ccc2oc(=O)c3ccccc3c2c1	–	104%	91.9%	69.2%	101%	95.3%	103%	94.9%	74.1%	–
Cc1ccc(C)n1-c1ccsc1C(=O)NNC(=O)CCl	–	106%	111%	93.5%	95.2%	103%	93.2%	98.5%	84.4%	92.7%
CSc1[nH]c(=O)ncc1F	–	95.4%	102%	102%	119%	110%	107%	99.3%	106%	103%
CN1C(=O)CN2CCc3ccccc3C2c2cc(Cl)ccc21 (stereo not drawn)	–	101%	83.9%	104%	90.7%	-12.2% (active)	103%	96.7%	88.3%	-5.49% (active)
S=C1NCc2cncnc2N1	–	104%	97.8%	105%	102%	111%	112%	106%	102%	105%
N#CC(=Nc1cccc(F)c1)C1=C(O)c2ccccc2C1=O	–	85.4%	103%	88.9%	98.7%	100%	–	89.1%	82%	99.7%
c1c(-c2cc(C3CC3)[nH]n2)n[nH]c1C1CC1	–	102%	93.6%	109%	96.2%	111%	117%	98.8%	105%	101%
